Assay results: article PMC10954555

Target: Protein lin-37 homolog (UniProt Q96GY3)
Test: cross-linking mass spectrometry; other

Sequence of Protein lin-37 homolog (Q96GY3 whole entry): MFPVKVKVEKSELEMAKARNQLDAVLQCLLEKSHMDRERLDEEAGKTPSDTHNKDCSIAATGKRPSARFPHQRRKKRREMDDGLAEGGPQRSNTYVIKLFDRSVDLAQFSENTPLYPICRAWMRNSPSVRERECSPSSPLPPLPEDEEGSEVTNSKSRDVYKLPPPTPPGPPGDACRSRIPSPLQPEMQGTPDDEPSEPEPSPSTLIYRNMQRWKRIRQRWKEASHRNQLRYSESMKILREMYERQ

Listed as a hit, yes:
Protein lin-9 homolog, Q5TKA1
Protein lin-54 homolog, Q6MZP7
Protein lin-52 homolog, Q52LA3

Target: Transcriptional repressor p66-beta (UniProt Q8WXI9)
Test: other; cross-linking mass spectrometry; other

Sequence of Transcriptional repressor p66-beta (Q8WXI9 whole entry): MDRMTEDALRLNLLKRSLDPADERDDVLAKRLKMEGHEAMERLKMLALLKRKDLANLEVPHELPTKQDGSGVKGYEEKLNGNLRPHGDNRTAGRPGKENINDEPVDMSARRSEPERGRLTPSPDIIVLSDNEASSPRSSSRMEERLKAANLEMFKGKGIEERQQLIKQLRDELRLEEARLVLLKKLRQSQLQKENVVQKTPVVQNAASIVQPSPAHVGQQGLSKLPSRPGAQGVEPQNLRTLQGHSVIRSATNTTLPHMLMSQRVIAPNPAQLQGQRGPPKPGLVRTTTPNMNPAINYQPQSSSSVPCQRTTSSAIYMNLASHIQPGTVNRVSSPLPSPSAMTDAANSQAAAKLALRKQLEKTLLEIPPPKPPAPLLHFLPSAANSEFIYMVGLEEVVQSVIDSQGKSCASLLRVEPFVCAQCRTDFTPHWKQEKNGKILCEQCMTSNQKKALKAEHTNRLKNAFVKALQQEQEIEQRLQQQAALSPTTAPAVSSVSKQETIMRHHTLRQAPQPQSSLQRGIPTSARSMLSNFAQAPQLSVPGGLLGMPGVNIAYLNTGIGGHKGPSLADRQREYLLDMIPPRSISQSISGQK

Listed as a hit, yes:
ATP-dependent chromatin remodeler CHD4, Q14839
Metastasis-associated protein MTA2, O94776
Transcriptional repressor p66-alpha, Q86YP4
